Results: PubChem BioAssay (EPA / NIEHS)
A structure can be active in one record and inactive in another. The source made the active and inactive calls. How the source made its calls: active means hit-call score of the fitted dose curve at least 0.9, where 1 is the maximum; inactive means score below 0.9.

What was measured:
[1] = BSK_CASM3C_SRB: Viability Assessment in the BioMAP Diversity Plus: CASM3C Assay (AID 2283050); settings: primary human coronary artery smooth muscle cells;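 further: cells exposed to compound for 24 h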
[2] = read-out: Thrombomodulin, THBD (gene 7056); experiment: BSK_CASM3C_Thrombomodulin: BioMAP Diversity Plus: CASM3C Assay for Thrombomodulin Biomarker Activity (AID 2283051); settings: primary human coronary artery smooth muscle cells; actives raise or lower the signal;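 further: thrombomodulin protein level measured by ELISA 24 h after dosing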
[3] = read-out: Tissue Factor, F3 (gene 2152); experiment: BSK_CASM3C_TissueFactor: BioMAP Diversity Plus: CASM3C Assay for Tissue Factor Biomarker Activity (AID 2283052); settings: primary human coronary artery smooth muscle cells; actives raise or lower the signal;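 further: cell surface tissue factor protein level read by ELISA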
[4] = read-out: Interferon-gamma inducible Protein 10 (IP10), CXCL10 (gene 3627); experiment: BSK_hDFCGF_IP10: BioMAP Diversity Plus: hDFCGF Assay for Interferon-gamma inducible Protein 10 (IP10) Biomarker Activity (AID 2283053); settings: primary human foreskin fibroblasts; actives raise or lower the signal
Summary of the method: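 Primary human foreskin fibroblasts exposed to chemicals for 24 h. IP-10 measured by ELISA; changes fitted bidirectionally against DMSO baseline.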

[5] = read-out: Urokinase-type plasminogen activator receptor (uPAR), PLAUR (gene 5329); experiment: BSK_CASM3C_uPAR: BioMAP Diversity Plus: CASM3C Assay for Urokinase-type plasminogen activator receptor (uPAR) Biomarker Activity (AID 2283054); settings: primary human coronary artery smooth muscle cells; actives raise or lower the signal;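 further: cell-surface uPAR protein level quantified by ELISA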
[6] = read-out: Vascular cell adhesion molecule 1 (VCAM1), VCAM1 (gene 7412); experiment: BSK_CASM3C_VCAM1: BioMAP Diversity Plus: CASM3C Assay for Vascular cell adhesion molecule 1 (VCAM1) Biomarker Activity (AID 2283055); settings: primary human coronary artery smooth muscle cells; actives raise or lower the signal;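 further: VCAM-1 protein level quantified by ELISA on the cells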
[7] = read-out: Collagen III, COL3A1 (gene 1281); experiment: BSK_hDFCGF_CollagenIII: BioMAP Diversity Plus: hDFCGF Assay for Collagen III Biomarker Activity (AID 2283056); settings: primary human foreskin fibroblasts; actives raise or lower the signal
Summary of the method: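 ELISA read-out of collagen III from human skin fibroblast cultures sampled 24 h post-dosing. Values were derived by bidirectional fitting relative to the DMSO vehicle control.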

[8] = read-out: Epidermal growth factor receptor (EGFR), EGFR (gene 1956); experiment: BSK_hDFCGF_EGFR: BioMAP Diversity Plus: hDFCGF Assay for Epidermal growth factor receptor (EGFR) Biomarker Activity (AID 2283057); settings: primary human foreskin fibroblasts; actives raise or lower the signal
Summary of the method: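 Primary human foreskin fibroblasts (hDFCGF system), sampled 24 h after dosing; EGFR quantified by ELISA. Bidirectional fit relative to DMSO baseline; SRB total-protein staining in parallel cultures for cytotoxicity.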

[9] = read-out: Interleukin-8 (IL8), CXCL8 (gene 3576); experiment: BSK_hDFCGF_IL8: BioMAP Diversity Plus: hDFCGF Assay for Interleukin-8 (IL8) Biomarker Activity (AID 2283058); settings: primary human foreskin fibroblasts; actives raise or lower the signal
Summary of the method: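 Cells used are human skin primary fibroblasts. Chemical is added, cultures run 24 h, then IL-8 is quantified by ELISA, and gain or loss versus DMSO control is fitted in both directions.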

[10] = BSK_hDFCGF_Proliferation: Cell Proliferation Assessment in the BioMAP Diversity Plus: hDFCGF Assay (AID 2283059); settings: primary human foreskin fibroblasts;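 further: curves fitted for both rise and fall of signal versus DMSO baseline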
Summary of the method: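 Total protein read at 560 nm after 0.1% SRB staining of TCA-fixed human skin fibroblasts, […]. Activity is fitted in both directions relative to DMSO as baseline.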

[11] = read-out: Macrophage colony-stimulating factor (MCSF), CSF1 (gene 1435); experiment: BSK_hDFCGF_MCSF: BioMAP Diversity Plus: hDFCGF Assay for Macrophage colony-stimulating factor (MCSF) Biomarker Activity (AID 2283060); settings: primary human foreskin fibroblasts; actives raise or lower the signal
Summary of the method: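 Primary human foreskin fibroblasts dosed with chemical; 24 h later, M-CSF quantified by ELISA; curves fitted in both directions vs DMSO negative control.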

[12] = BSK_hDFCGF_SRB: Viability Assessment in the BioMAP Diversity Plus: hDFCGF Assay (AID 2283061); settings: primary human foreskin fibroblasts;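 further: cells exposed to compound for 24 h before the read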
Summary of the method: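 Readout is SRB absorbance at 560 nm, reflecting total protein in parallel cultures of human foreskin fibroblasts harvested 24 h after chemical dosing. Activity was fitted bidirectionally relative to DMSO.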

[13] = read-out: TIMP metallopeptidase inhibitor 1 (TIMP1), TIMP1 (gene 7076); experiment: BSK_hDFCGF_TIMP1: BioMAP Diversity Plus: hDFCGF Assay for TIMP metallopeptidase inhibitor 1 (TIMP1) Biomarker Activity (AID 2283062); settings: primary human foreskin fibroblasts; actives raise or lower the signal
Summary of the method: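 Human skin fibroblasts (primary), hDFCGF system; compound exposure 24 h; TIMP-1 by ELISA; bidirectional fit vs DMSO negative control; overt cytotoxicity by SRB in parallel wells.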

[14] = read-out: Monokine induced gamma interferon (MIG), CXCL9 (gene 4283); experiment: BSK_hDFCGF_MIG: BioMAP Diversity Plus: hDFCGF Assay for Monokine induced gamma interferon (MIG) Biomarker Activity (AID 2283063); settings: primary human foreskin fibroblasts; actives raise or lower the signal
Summary of the method: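 Chemicals were added to primary human foreskin fibroblast cultures, which were sampled 24 h later. MIG levels were then quantified by ELISA and responses fitted in both directions relative to DMSO.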

[15] = read-out: Matrix Metallopeptidase 1 (MMP1), MMP1 (gene 4312); experiment: BSK_hDFCGF_MMP1: BioMAP Diversity Plus: hDFCGF Assay for Matrix Metallopeptidase 1 (MMP1) Biomarker Activity (AID 2283064); settings: primary human foreskin fibroblasts; actives raise or lower the signal
Summary of the method: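 Primary human foreskin fibroblasts in the hDFCGF system were dosed with test chemical, and MMP1 was measured by ELISA 24 h later. Values come from bidirectional curve fitting against the DMSO baseline.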

[16] = read-out: Vascular cell adhesion molecule 1 (VCAM1), VCAM1 (gene 7412); experiment: BSK_hDFCGF_VCAM1: BioMAP Diversity Plus: hDFCGF Assay for Vascular cell adhesion molecule 1 (VCAM1) Biomarker Activity (AID 2283065); settings: primary human foreskin fibroblasts; actives raise or lower the signal;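 on AC50: VCAM-1 protein level quantified by ELISA after 24 h chemical exposure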
Summary of the method: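 Human foreskin fibroblast primary cells, chemical exposure 24 h; VCAM-1 by ELISA; bidirectional fit, DMSO = negative control/baseline.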

[17] = read-out: Plasminogen activator inhibitor-1 (PAI1), SERPINE1 (gene 5054); experiment: BSK_hDFCGF_PAI1: BioMAP Diversity Plus: hDFCGF Assay for Plasminogen activator inhibitor-1 (PAI1) Biomarker Activity (AID 2283066); settings: primary human foreskin fibroblasts; actives raise or lower the signal
Summary of the method: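 Human foreskin fibroblast primary cells, 24 h chemical exposure; PAI-1 measured by ELISA. Bidirectional fitting relative to DMSO; parallel cultures stained with SRB for total protein to flag overt cytotoxicity.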

[18] = read-out: Intercellular Adhesion Molecule 1 (ICAM1), ICAM1 (gene 3383); experiment: BSK_KF3CT_ICAM1: BioMAP Diversity Plus: KF3CT Assay for Intercellular Adhesion Molecule 1 (ICAM1) Biomarker Activity (AID 2283067); settings: primary human keratinocytes with fibroblasts; actives raise or lower the signal
Summary of the method: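 ICAM-1 levels are measured by ELISA 24 h after dosing a primary human co-culture of keratinocytes and foreskin fibroblasts. Activity in either direction is fitted relative to DMSO vehicle.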

[19] = read-out: Interferon-gamma inducible Protein 10 (IP10), CXCL10 (gene 3627); experiment: BSK_KF3CT_IP10: BioMAP Diversity Plus: KF3CT Assay for Interferon-gamma inducible Protein 10 (IP10) Biomarker Activity (AID 2283068); settings: primary human keratinocytes with fibroblasts; actives raise or lower the signal
Summary of the method: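 Human keratinocyte plus foreskin fibroblast primary co-culture exposed to test chemical for 24 h; IP-10 measured by ELISA. Concentration-response fitted bidirectionally against DMSO control as baseline.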

[20] = BSK_KF3CT_SRB: Viability Assessment in the BioMAP Diversity Plus: KF3CT Assay (AID 2283069); settings: primary human keratinocytes with fibroblasts;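 further: total protein by sulforhodamine B staining as a cytotoxicity measure; read 24 h after compound addition; fitted for both signal gain and loss against DMSO baseline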
Summary of the method: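 Human primary keratinocyte plus foreskin fibroblast co-culture exposed to chemicals for 24 h. Total protein measured by 0.1% sulforhodamine B staining after 10% TCA fixation, read at 560 nm; bidirectional fitting versus DMSO baseline.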

Measured: AC50

FC(F)=C(F)C(F)(F)C(F)(F)C(F)(F)C(F)(F)C(F)(F)C(F)(F)F
inactive: all assays above

COCc1nnc(-c2ccc[n+]([O-])c2)n1-c1c(Cl)c(Cl)cc2[nH]c(=O)c(=O)[nH]c12
inactive: all assays above

CCCCCCCCCC
inactive: all assays above

C[C@@H](Oc1ccc(CNC(=O)c2cccnc2Oc2ccc3c(c2)OCO3)c(F)c1)C(=O)O
inactive: all assays above

O=S(=O)(O)CCC(F)(F)C(F)(F)C(F)(F)C(F)(F)C(F)(F)C(F)(F)F
inactive: [1] | [2] | [3] | [4] | [5] | [6] | [7] | [8] | [9] | [10] | [11] | [12] | [13] | [14] | [15] | [16] | [17] | [18] | [19] | [20]
active: [11] 6.02 µM | [12] 8.85 µM

CCOC(N)=O
inactive: all assays above

OCc1ccccc1
inactive: all assays above

OC(Cn1cncn1)(Cn1cncn1)c1ccc(F)cc1F
inactive: all assays above

c1ccc2cc3ccccc3cc2c1
inactive: all assays above

OCCOCCOCCO
inactive: all assays above

CC1(C)C(=O)N(Cl)C(=O)N1Cl
inactive: all assays above

NC(=O)N1c2ccccc2C=Cc2ccccc21
inactive: all assays above

Cc1ncc([C@@H](CCCCCCc2ccc3c(n2)NCCC3)CC(=O)O)cn1
active: [5] 0.148 µM
inactive: all other assays above

CCCCOC(=O)c1ccccc1
inactive: all assays above

CC(C)CC(C)O (configuration not stated)
inactive: all assays above

NCC(F)(F)C(F)(F)C(F)(F)C(F)(F)F
inactive: all assays above

CCCc1ccccc1
inactive: all assays above

O=C(Cl)C(F)(F)C(F)(F)C(F)(F)C(=O)Cl
inactive: all assays above

O=S1(=O)CCCO1
inactive: all assays above

CCCCC(CC)C(=O)OCCOCCOCCOC(=O)C(CC)CCCC (configuration not stated)
active: [2] 20 µM | [7] 20 µM | [10] 11 µM | [11] 10.7 µM
inactive: all other assays above

OC[C@H]1O[C@@H]2O[C@H]3[C@H](O)[C@@H](O)[C@@H](O[C@H]4[C@H](O)[C@@H](O)[C@@H](O[C@H]5[C@H](O)[C@@H](O)[C@@H](O[C@H]6[C@H](O)[C@@H](O)[C@@H](O[C@H]7[C@H](O)[C@@H](O)[C@@H](O[C@H]1[C@H](O)[C@H]2O)O[C@@H]7CO)O[C@@H]6CO)O[C@@H]5CO)O[C@@H]4CO)O[C@@H]3CO
inactive: all assays above

Nc1ccn([C@@H]2O[C@H](CO)[C@@H](O)[C@@H]2O)c(=O)n1
active: [10] 0.615 µM
inactive: all other assays above

CC(C)c1nnc2ccc(-c3ocnc3-c3cc(F)ccc3F)cn12
active: [4] 0.628 µM | [6] 0.354 µM | [10] 5.62 µM | [15] 0.385 µM | [16] 0.148 µM
inactive: all other assays above

COc1cc(C(C)C)c2c(c1)S(=O)(=O)N(COc1cc(=O)n3cccc(OCCN4CCCCC4)c3n1)C2=O
active: [4] 6.1 µM | [6] 5 µM | [10] 5.44 µM | [11] 3.29 µM | [12] 8.05 µM | [14] 5.41 µM | [15] 1.3 µM | [16] 2.72 µM | [17] 6.38 µM | [19] 7.22 µM
inactive: [1] | [2] | [3] | [5] | [7] | [8] | [9] | [13] | [18] | [20]

O=C(NO)C1(NS(=O)(=O)c2ccc(Oc3ccc(F)cc3)cc2)CCOCC1
inactive: all assays above

OCCC(F)(F)C(F)(F)C(F)(F)C(F)(F)F
inactive: all assays above
